Measurements from PubChem BioAssay AID1508600 (Functional Genomics Laboratory (NCATS/FGL), 2020).
The campaign covered roughly 53,000 sequences. About 3,700 (7%) were called active.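 How the source made its calls: active means gene knockdowns whose robust z-score for IL-1 alpha signal is at least 2 or at most -2, so actives lie on both sides; inactive means the rest.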 Shown is part of a subset that was picked to be rich in actives.

assay: Components of the Cytosolic LPS Sensing Pathway: Gene Identification via Genome-wide siRNA Screen; settings: RAW264.7 macrophages, IL-1a HTRF, actives lie on both sides, screened at 100 nM (by protocol), cells primed 5 h with Pam3CSK4 first
From the text: Non-canonical inflammasome activation by cytosolic LPS is a critical component of the host response to Gram-negative bacterial infection, however we lack a comprehensive understanding of the cellular processes that control this pathway. Here we describe a genome-wide siRNA screen to identify genes regulating the mouse macrophage IL-1 alpha response to cytosolic LPS.
RAW264.7 cells were maintained in complete DMEM media, comprising DMEM with 4.5 g/L glucose, 10% FBS (Gemini Bio-Products, West Sacramento, CA), 2 mM Glutamine (Lonza) and 20 mM HEPES (Lonza), hereafter complete DMEM.
The RNAi screen was conducted in 384-well format using the Ambion Silencer Mouse Genome siRNA Library (#4391425), which consists of three unique, nonoverlapping, nonpooled siRNAs for each of 17,000 gene targets. siRNA reagents ([…]) were stamped into 384-well white flat-bottom microplates (Corning, 3570) using a Velocity11 VPrep liquid handling system (Agilent) integrated into a BioCel robotic platform (Agilent) in columns 1-22, leaving columns 23-24 empty for negative (Ambion, Negative control #1) and positive (mouse Casp4) controls, respectively. The median value of each plate's negative control column was used to normalize sample wells, and the positive control was used to assess transfection efficiency and assay performance.
Lipofectamine RNAiMAX Transfection Reagent ([…]; Invitrogen) was added in […] serum-free, antibiotic-free media to plate wells using a Thermo Scientific Matrix WellMate and Microplate Stacker. Plates were incubated for 45 min at room temperature to allow for the sufficient formation of siRNA-lipid complexes. Cells were seeded at a density of 1x10^4 cells per well in 20 microL media containing 20% (vol/vol) FBS without antibiotics. The final concentration of siRNA in each well was 100 nM. Cells were cultured for 48h at 37 degrees C in 5% CO2 before addition of […] of TLR ligand Pam3CSK4 for 5 hours. The medium was then removed, replaced with […] growth media and cell were transfected with […] of LipidA and TransIT-TKO (Mirus) for 24 hour. At the end of the LipidA treatment, […] of supernatant was transferred to a 384 Greiner Bio-one non-binding low volume plate and […] of IL-1a HTRF reagent (Cisbio, 62MIL1APEH) was added and incubated at room temperature overnight. The plates were read on an EnVision plate reader (PerkinElmer). Cell viability was measured by adding 20ul Cell Titer Glo to the original plate and running a luminescence read on the EnVision. The quantified IL-1a signal for each siRNA gene-targeted well was divided by the median of the negative control wells and multiplied by 100 to achieve a negative control normalized value for each well/siRNA. This normalized value was then used to generate a robust z-score by first taking the log of each value and then by subtracting the median and dividing by the […].

z-score, inactive:
CCUGCUAAACCUGGACCAUTT against Hic1 1.61
GCCUGAAUUUGUAAGCAGUTT against Fgf1 0.0666
GGUAUAUGGAACCAUGGGATT against Psmb9 -0.565
CGACUCCAUGUGGACUUAUTT against Gca -1.16
GGCUACAUGAGAAGCACAGTT against Disc1 1.64
AACUCCCUCCCUGUUGUAGTT against A4galt -0.361
GGUAGAAUGUGUGAUACCCTT against Rogdi 0.205
GGAUCCUGAAACAGUUCAATT against Atm -0.218
GGACCUGUAUUCUCAGGGATT against Lce1a2 -0.251
GGAUGAAAAUCUCUGUCCUTT against Trpa1 0.604
GGCACCUUUCAACGUAACCTT against Ntn3 1.32
CGUUAGCAUCAGGUCAAGUTT against Zfp251 -0.323
CCUGGAAACUAUUUUGAUGTT against Katnal2 0.0379
GGUGAGUGAUCUUCAGAACTT against Snx13 0.311
CGAGCUGAACAGAAUGAUATT against Krt85 0.265
CCAACAAAAGCCUAUUCGGTT against Hsh2d -0.169
GCACCUUUGAAUGUGAAGUTT against Ccl2 -0.408
GGACAAAGAAACUCAUAGGTT against A530021J07Rik 0.737
GGAAGAACAUUGUUACCUGTT against Svep1 1.1
CCACUAUGCUUCUUGGAAUTT against Serpini2 -0.73
CCCGGUAUUAAAUUUAAUGTT against Aox4 0.807
GGAUCAAGAAAAGAUGAAATT against Galnt1 -0.858
CCCUAGUUUAUCUCCGGAUTT against Lhx1 1.15
GGUGAAUGUAUAAGUUAUGTT against Icam1 1
GCAAAUCAUGACUAUUGUATT against Atat1 0.00079
GGGACCCAAGGAUAUGAAUTT against Rbsn 0.6
GCACCCAAACUUAAAAUAGTT against Spink10 -0.69
CCGCUACCAGAUAAACUCGTT against BC053393 0.984
GGCCAGAACUACGAAGCCATT against Capn12 0.981
CCCUAGCGGAAAUUGUCAATT against Nono 0.328
GGAGAUUCUGUAGGUUAUUTT against Lrat 0.0632
GGUGACAGAUUCUUUGAGGTT against Tti2 0.704
GGUUGCUAUUAUUAUUGGATT against Fnbp4 0.678
GGUCCAGAUCCACCAGAUUTT against Banp 1.11
CCAUGCACAAUUACAAGCUTT against Ret -0.000288
GGCUCUUGUCACAUGAUCATT against Jagn1 -1.77
CCUCUGCGCAAUUUAGAGATT against Npb 1.1
CCAGACUGAGAAGAUAUGATT against Meox2 -0.146
GCACUUAGUCCUACAUGACTT against Fut1 -1.21
GGGUGCUGUCAACAUAUGATT against Gabrq 0.67
GGAUAACACCACCAACUAUTT against Akap8l 0.456
CCUGUGGGACUCAAUGUUGTT against 2310039H08Rik -0.722
GCUGGAACUUAGUGUUCAGTT against Kat6b 1.45
GGAUUAUCAGAAGUGUGUCTT against Mrps35 -0.117
GGUGAUGUUUUAUGGCAGGTT against Olfr1335 0.329
GGAGAUAAAGAGGAACAUUTT against AI504432 1.01
GGGAAUCUUGGCAUGAUGGTT against Olfr1030 -0.325
GGUUUUUGUUGUAAUAGGCTT against Olfr915 -0.758
GCCUAGACAAUGGUGACCUTT against Nsfl1c -0.772
GCAAGUCGUAAGCCUCAGGTT against Mrps10 0.533
GGCUCGGACCAAAAAAAUUTT against Msantd3 -1.33
GAUCUUAUAUGUUGGUGGUTT against Vmn1r29 -0.31
GGAAGUUGAAUACAUUGUCTT against Arntl 0.127
GGAAGAAAAUCUUGAAGCATT against Ddx51 -0.232
CCGAAGUGCCAUGCCAUUUTT against Pdlim1 0.399

z-score, active:
GGAAAAAGAGGAUGAGUGCTT against Gm4861 2.01
GGGAGCUAAUGAGCAAGGATT against Galk1 2.5
GCAAGCCCUGGAAGAAUUATT against Nat8 2.26
GGAUUGAGUGACGACUGACTT against Nova2 2.25
GGUAGAUCCUAUCCUGUCUTT against Foxo4 -2.57
GGUCUUCAUCUGUCCAACUTT against Tmlhe -2.09
GGAACCUCUUGGACAAAGATT against Cpne5 2.17
CCUGGUCACUCCAAACCCATT against Zfp950 -2.11
GGAAGAGUGACCUUAAGUCTT against Arhgap30 2.29
GGAGGAAAUGAUCACAGCUTT against Ccl20 -2.31
GGAUGCUCACCUUCAAAUUTT against Il2 2.33
GGCACAAGCAGGAGAUAAATT against Serpinb2 2.05
GCAUCGUGUGCAAGAUCCUTT against Atp4b 2.74
GGCAAAAAAAACUGCUAUATT against Adgrg7 3.36
